Screens as filed in PubChem BioAssay.
D2 PAM-1 = D2 dopamine receptor (human) potentiation. HEK293 T-REx D2, calcium flux, EC20 dopamine potentiation. potentiation, % at 10 µM. actives 0.34% (n = 340,000). P14416. AID 485347;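 active = potentiation over 3 SD above the plate norm, cut at about 30% in these data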
Target sequence (P14416 whole entry, looked up): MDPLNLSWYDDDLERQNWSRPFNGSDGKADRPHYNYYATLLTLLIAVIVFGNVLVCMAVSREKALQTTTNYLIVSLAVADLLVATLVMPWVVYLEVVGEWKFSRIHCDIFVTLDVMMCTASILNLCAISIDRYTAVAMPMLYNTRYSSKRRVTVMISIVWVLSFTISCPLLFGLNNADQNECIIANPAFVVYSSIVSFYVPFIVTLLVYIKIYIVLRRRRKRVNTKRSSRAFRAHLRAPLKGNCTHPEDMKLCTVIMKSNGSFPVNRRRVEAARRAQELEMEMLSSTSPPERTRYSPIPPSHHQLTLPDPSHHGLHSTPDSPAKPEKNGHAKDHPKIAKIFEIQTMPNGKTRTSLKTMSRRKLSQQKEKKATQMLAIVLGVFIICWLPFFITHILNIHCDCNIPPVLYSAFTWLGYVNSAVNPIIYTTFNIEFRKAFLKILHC
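Potentiation of an EC20 dopamine calcium response measured kinetically over 180 s, after a preceding 180 s compound-only read flagging agonists. Cells: inducible Hek293 Trex D2 line, 4000/well, cultured overnight at 30 C before dye loading.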
D2 ag-1 = activates the human D2 dopamine receptor. actives 0.084% (n = 360,000). DiscoveRx PathHunter D2 beta-arrestin, luminescence, 90 min; 100% = 57 uM dopamine signal. AID 624465. activation, % (no concentration beside the values). P14416; in the data active = activation above about 40%; inconclusive = between about 15% and that limit
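Agonist mode: compounds alone added to overnight-plated D2 PathHunter cells for 90 min at 37 C, with 57 uM final dopamine (EC100) defining full response. Beta-arrestin recruitment detected by chemiluminescent reagent, read after 1 h at ambient temperature.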
D2 ag-2 = agonists of human D2 dopamine receptor; P14416; HEK293 T-REx D2 cells, calcium flux agonist mode; activation, % at 2 µM; actives 0.53% (n = 340,000); AID 485358;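 active = activation over 3 SD above normal in the single-dose calcium agonist read, cut at about 30% in these data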
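Tetracycline-induced HEK293 T-REx cells with force-coupled D2 receptor, plated overnight at 30 C, loaded with no-wash calcium dye. After a 10 s baseline, compound was pin-added and calcium flux read kinetically for 180 s; calcium rises flagged agonists.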
D2 antag = antagonists of human D2 dopamine receptor. P14416. HEK293 TREx D2 cells, calcium flux, dopamine EC80. inhibition, % at 10 µM. actives 2% (n = 340,000); in the data active = inhibition above about 30%; inactive = below that, where a call was filed
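In this primary screen, negative modulation is detected by tracking calcium flux after an EC80 dopamine challenge in inducible HEK293 T-REx D2 cells preexposed to test compound for 180 s.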
D2 PAM-2 = potentiates the human D2 dopamine receptor allosterically; potentiation, % (concentration not given with the values); P14416; actives 0.23% (n = 360,000); DiscoveRx D2 beta-arrestin cells, luminescence, 90 min; 100% = 57 uM dopamine signal; AID 624464; in the data active = potentiation above about 50%; inconclusive = mostly about 30% to 49%
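PathHunter beta-arrestin assay in DiscoveRx D2 cells. Compounds were added with an EC20 of dopamine (50 nM final) for 90 min at 37 deg C. Luminescence was read 1 h after detection reagent, with 57 uM dopamine as the EC100 control.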
Large screens that a line does not name were inactive. Hits are enriched below; roughly 2.4% of the tested compounds scored in any of these assays.

CCN(C(=O)Cn1nnc2sc(-c3ccccc3)cc2c1=O)c1cccc(C)c1	none (no result: D2 ag-1, D2 antag, D2 PAM-2)
CCNc1ccc(S(=O)(=O)N2CCCCC2)cn1	D2 antag 33.1
C=CCc1ccccc1OCC(O)CN1CCN(c2ccccc2OC)CC1 (configuration not stated)	none
CN1CCN(CCCN2c3ccccc3Sc3ccc(C(F)(F)F)cc32)CC1	D2 antag 79.1
COc1ccc2c(C(=O)CN3CCN(c4ccccc4)CC3)c[nH]c2c1	D2 ag-2 56, D2 antag 41
Cc1cc(Br)ccc1OCCOCCN1CCCC1	D2 antag 43.1
CCN1CCc2c(sc(N)c2C(N)=O)C1	D2 antag 38.0
O=C(CN1CCC(n2nnc3cc(F)ccc32)CC1)NNC(=O)c1ccccc1	none
O=C(CN1CCCC(O)C1)N1c2ccccc2Sc2ccc(C(F)(F)F)cc21 (configuration not stated)	none
CCN(CC)CCOC(=O)c1ccc(NC(=O)CCCN2C(=O)/C(=C/c3cccs3)SC2=S)cc1	D2 antag 49
CCOc1ccc(-c2cn3c(n2)sc2cc(C(=O)N4CCCC(C)C4)ccc23)cc1 (configuration not stated)	none (no result: D2 ag-1, D2 antag, D2 PAM-2)
CCOc1ccc(OCC)c(NC(=O)CSc2nnnn2CC)c1	D2 PAM-1 32.2
CCCOc1cccc(C(=O)Nc2cc(-c3ccccc3)no2)c1	none (no result: D2 ag-1, D2 antag, D2 PAM-2)
O=c1[nH]c2ccccc2nc1/C=C(\O)c1cccs1	D2 ag-2 65.0
CC12C(=O)N(c3cccc4cccnc34)C(=O)C1C1C=CC2C1 (configuration not stated)	none
O=C(CNC(=O)c1cccs1)NCC(=O)OCc1ccc(F)cc1	D2 PAM-1 35
CC(C)NS(=O)(=O)c1ccc(OCC(=O)N2CCCC2)cc1	none (no result: D2 ag-2, D2 antag)
O=S(=O)(NC1=NCCCCC1)c1ccc(Cl)cc1	none
O=C(NNC(=S)NC1CCCCC1)c1sc2ccccc2c1Cl	none
S=C(Nc1ccccc1Cl)NC1CCN(Cc2ccccc2)CC1	D2 antag 85
CCOc1ccc(NC(C)=O)cc1[N+](=O)[O-]	none
O=C(CNCc1cccs1)NC12CC3CC(CC(C3)C1)C2	none
COc1cccc(S(=O)(=O)Nc2cccc(C(=O)N3CCCC3)c2)c1	none
CCOC(=O)C1(CCOc2ccccc2)CCN(Cc2ccc(-n3cccn3)cc2)CC1	D2 antag 35.2
COc1ccc(C)cc1NC(=O)CNC(c1ccccc1)c1ccccc1	D2 antag 37.2
COc1ccc(NC(=O)c2sc3nc(-c4cc5ccc(OC)cc5oc4=O)[nH]c(=O)c3c2C)cc1	none (no result: D2 ag-1, D2 antag, D2 PAM-2)
Cc1cc(C)c(S(=O)(=O)NCCOc2ccccc2)c(C)c1-n1cnnn1	D2 PAM-1 40.6
C=CCc1ccc(OCCCNCc2ccccc2)c(OC)c1	D2 antag 62
CCOc1ccc(C(c2c(O)cc(C)n(Cc3ccco3)c2=O)N2CCN(c3ccccc3)CC2)cc1 (configuration not stated)	none (no result: D2 ag-1, D2 antag, D2 PAM-2)
Cc1ccc(NC(=O)C(C)OC(=O)/C=C/c2ccccc2)cc1S(=O)(=O)N1CCOCC1 (configuration not stated)	D2 PAM-1 41
Cc1ccc(Cn2c(=N)c(C(=O)NCc3ccco3)cc3c(=O)n4ccccc4nc32)cc1	D2 antag 83
CC1(C)Cc2cccc(C(=O)NC3CCN(Cc4ccccc4)CC3)c2O1	D2 antag 73.4
Cc1cccc(NC(=O)CNC(=O)CN2C(=O)NC3(CCCc4ccccc43)C2=O)c1C (configuration not stated)	none
CC(=O)c1cccc(NC(=O)C2=CC(c3ccc4c(c3)OCO4)=NS(=O)(=O)N2C)c1	D2 antag 48
CS(=O)(=O)N(CCc1ccccc1)CC(N)=O	D2 antag 31
COc1ccc(C(=O)Nc2cccc(-c3cn4ccsc4n3)c2)c(OC)c1	none (no result: D2 ag-1, D2 antag, D2 PAM-2)
COc1cccc(-c2cc(C(=O)Nc3cc(OC)c(OC)c(OC)c3)no2)c1	D2 antag 44
COc1cc(CN2CCN(CCc3ccccc3)C(CCO)C2)cc(OC)c1 (configuration not stated)	none
CCOC(=O)c1[nH]cnc1C(=O)N1CCN(C(=O)OC(C)(C)C)CC1	D2 antag 31.5
O=C(CN1CCN(Cc2ccccc2)CC1)NCc1ccc(Cl)cc1	none
Cc1nnc(NCc2ccc(Cl)cc2)c2c1nnn2Cc1ccc(F)cc1	none (no result: D2 ag-1, D2 antag, D2 PAM-2)
COC(=O)c1ccccc1NC(=O)c1cnc(Nc2ccc(OC)cc2)c2ccccc12	none (no result: D2 ag-1, D2 antag, D2 PAM-2)
Clc1ccccc1/C=N/N1CCN(Cc2ccccc2)CC1	none
COc1ccc2c(C(=O)CN3CCSCC3)c[nH]c2c1	none
O=[N+]([O-])c1ccc(OCCN2CCNCC2)cc1	D2 antag 32
Cn1c(=O)oc2cc(NC(=O)CCl)ccc21	D2 antag 31.9
CCOC(=O)C1CCCN(C(=O)CSc2ccc(NC(C)=O)cc2)C1 (configuration not stated)	D2 ag-1 inconclusive, D2 ag-2 34
COc1cc(OC)cc(C(=O)Nc2cc(-c3nc4cccnc4s3)ccc2C)c1	none (no result: D2 ag-1, D2 antag, D2 PAM-2)
Cc1ccccc1NC(=S)NC1CCN(Cc2ccccc2)CC1	D2 antag 78.4
Cc1ccc(C)c(NC(=O)N2CCC(N3CCN(Cc4ccc(F)cc4)C(=O)C3=O)CC2)c1	none (no result: D2 ag-1, D2 antag, D2 PAM-2)
CC(=O)Nc1ccc(NC(=O)COc2cc(O)c3c(c2)OC(C)(C)CC3=O)cc1	none
COc1ccc(CCNC(=O)CCn2cccc2)cc1OC	none
COc1ccc([C@H]2CC(=O)C=C(c3ccc(C)c4ccccc34)C2)cc1	none
C/C(=N\NC(=O)c1ccc(C)cc1C)c1ccc2c(c1)OCO2	none
COc1cc(C(=O)NCC(=O)NC(C)c2ccc(-n3ccnc3)cc2)cc(OC)c1OC (configuration not stated)	none
CCN(Cc1ccccc1)C(=O)CCc1c(C)nc2c(c(C)nn2-c2ccc(C)c(C)c2)c1C	none (no result: D2 ag-1, D2 antag, D2 PAM-2)
CCc1nc(C)cn1S(=O)(=O)c1cc(Br)c(C)cc1OC	none
C[C@H](NC(=O)c1nc[nH]c1C(=O)NC(c1ccccc1)c1ccccc1)C(=O)OC(C)(C)C	none (no result: D2 PAM-1, D2 ag-2, D2 antag)
Cc1ccc(C)c(OCCN2C(=O)NC3(CCc4ccccc4C3)C2=O)c1 (configuration not stated)	D2 antag 33
CCOc1ccc(CNC(=O)CCS(=O)(=O)c2cc3c4c(c2)CCN4C(=O)CC3)cc1	none (no result: D2 ag-1, D2 antag, D2 PAM-2)
CC1CCN(c2c([N+](=O)[O-])nn(-c3ccc4c(c3)OCCO4)[n+]2[O-])CC1	D2 PAM-2 75.2
CC(=O)c1c(C)[nH]c(C(=O)Nc2nc(-c3ccc(Cl)cc3)cs2)c1C	none
OC(CNCc1ccccc1)COCc1ccc(Cl)cc1 (configuration not stated)	none
CSCCC(NC(=O)OC(C)(C)C)C(=O)Oc1ccc2c(=O)c(-c3ccc4c(c3)OCCO4)coc2c1 (configuration not stated)	D2 antag 33
Cc1sc2ncnc(SCC(=O)NC3CCCC3)c2c1C	D2 antag 31.8 (no result: D2 PAM-1)
